According to PubChem BioAssay AID1766 (National Center for Advancing Translational Sciences (NCATS), 2009):
Hit rate of the full screen: of about 290,000 compounds, fewer than 10 were called active. About 3% were inconclusive and are not listed. The call rests on the fitted dose curve; in most records, active means well fitted curve in the direction sought with a large enough effect in the polarisation (not every such curve was filed as active); inconclusive means small, poorly fitted or top-dose-only effect, or effect the other way, or a change in a side signal; inactive means no such curve, though single readings can be large or run the other way; the % refers to the polarisation. These entries were drawn from the full list.

Test: qHTS Assay for Inhibitors Targeting the Menin-MLL Interaction in MLL Related Leukemias: Competition With Fluorescein Labeled MLL-derived Peptide; further: % of control where 0% means no effect
Conditions: Fluorescence polarization, fluorescein-MLL peptide displacement from menin; series mostly up to 61.4 µM; FP activity change: at the top concentration
Excerpt: qHTS Assay for Inhibitors Targeting the Menin-MLL Interaction in MLL Related Leukemias NIH Chemical Genomics Center [NCGC] NIH Molecular Libraries Probe Centers Network [MLPCN] MLPCN Grant: MH084875-01A1 Assay Submitter (PI): Jolanta Grembecka, Tomasz Cierpicki, University of Virginia Translocations of the MLL (Mixed Lineage Leukemia) gene are frequently found in human leukemias affecting both children and adults. Fusion of MLL to one of more than 60 genes results in generation of oncogenic proteins upregulating Hox genes, which are vital to blood cell development. Patients harboring fusion of the MLL gene suffer from aggressive leukemias and respond poorly to available therapies. All of the oncogenic fusion proteins have a preserved N-terminal fragment of MLL that has been identified to interact with menin. It has been recently discovered that association with menin is critical to the leukemogenic activity of the MLL fusion oncoproteins. Selective targeting of the menin-MLL interaction could provide an attractive therapeutic approach to develop novel drugs for MLL-related leukemias. Small molecules blocking the menin-MLL interaction should reverse the oncogenic potential of MLL fusion proteins. We have developed and optimized a fluorescence polarization-based assay for the identification of Menin-MLL inhibitors. The assay was run employing two different MLL-derived peptides. The present assay uses a 12 amino acid peptide labeled with fluorescein at its N-terminus. This peptide consists of the menin high affinity binding motif from MLL and is potently bound by menin. Another peptide with a mutated sequence, labeled with Texas Red, was used in parallel as a less stringent screen for inhibitors.
The Menin protein, the MLL-wild type (w.t.) derived peptide (N-terminal 12 amino acids), the MLL-derived peptide labeled with Texas Red and the MLL-w.t. peptide labeled with Fluorescein were kindly supplied by laboratory of Dr. Jolanta Grembecka, University of Virginia. All protein and peptide solutions were stored in single use aliquots at -80C. The Eu3+ Cyrptate-conjugated mouse monoclonal antibody anti-6 Histidine (Eu3+-AB) and the Streptavidin-XL665 conjugate (XL665) were purchased from Cisbio International (Bedford, MA). All antibody and XL665 conjugate solution stocks were stored in single use aliquots at -20C. The Buffer components for all assays were purchased from Sigma-Aldrich (St. Louis, MO) and Invitrogen (Carlsbad, CA). FP Assay Reagents: 1. FP reaction buffer: 50 mM Tris-HCl pH 7.5, 50 mM NaCl, 1mM DTT. Before use, 0.05% BSA is added. 2. Menin protein, MLL-w.t. labeled with fluorescein, MLL-mutant peptide labeled with texas red. Stored in singe use aliquots at -80C. 3. MLL-w.t. unlabeled peptide as positive control: 10 uM final in FP buffer. FP Assay Procedure: 1. Prepare Menin at 200 nM, MLL-w.t.-fluorescein at 25 nM, and MLL-mutant-texas red at 50 nM mixture in FP buffer. 2. Prepare Menin at 200 nM, MLL-w.t.-fluorescein at 25 nM, MLL-mutant-texas red at 50 nM, and 10 uM MLL-w.t. unlabeled mixture in FP buffer. 3. Prepare MLL-w.t.-fluorescein at 25 nM and MLL-mutant-texas red at 50 nM mixture in FP buffer. 3. Dispense 4 ul per well of reagent in step 1 in columns 2, 4 - 48 in a black 1536 well plate, dispense 4 ul per well of reagents from steps 2 and 3 in columns 1 and 3 respectively. Incubate plate at ambient for 15 minutes. 4. Transfer 23 nl per well of compound to plate and incubate at ambient for 1 hr. 5. Read fluorescence polarization for each label using the PerkinElmer Envision. Envision protocol for fluorescein: FITC FP Dual Enh Mirror, Excitation filter 480, Emission filter (1) P-pol 535, Emission filter (2) S-pol 535 Envision protocol for texas red: FP Dual Enh Mirror, Excitation filter 555, Emission filter (1) P-pol 632, Emission filter (2) S-pol 632

FP activity change, inactive:
CC(C)(C)c1ccc(Cn2nnc3c(=O)[nH]c(C4CCCN(C(=O)c5ccco5)C4)nc32)cc1 (centres undefined) 2.29%
C/C=C/C=N/NC(=O)c1ccncc1 -2.94%
CCC(=O)Nc1nc(C)c(C(=O)Nc2cccc(Cl)c2)s1 -0.766%
COC(=O)c1ccc(CN2C(=O)NC(c3ccccc3)(c3ccccc3)C2=O)o1 -3.74%
O=C(Nc1nnc(-c2ccccc2F)s1)c1ccccc1F 0.841%
S=c1[nH]c(-c2cccs2)cn1-c1ccccc1 -10%
Cc1ccc(-c2csc(N3CCN(c4cc5c(cc4Cl)nc(-c4ccncc4)n5CCOCCO)CC3)n2)cc1 -0.208%
CCOc1ccc(-n2c(SCC(=O)OC)nc3sc4c(c3c2=O)CCN(C)C4)cc1 6.86%
COC(=O)c1ccc(Nc2ncnc3sccc23)cc1 3.91%
Cc1ccc(NC(=O)Nc2cccnc2)cc1 -1.76%
Cc1ccc(N(Cc2ccccc2O)C(=O)c2ccccc2F)cc1 -5.27%
Cc1ccccc1NC(=S)NC(=O)Cc1ccc(Cl)cc1 -2.56%
O=C(NCCCO)c1cc2c([nH]c3ccccc32)c(-c2ccc(F)cc2)n1 -0.599%
Cc1cc(CNC(=O)C2CCC(=O)N(CCc3ccc(Cl)cc3)C2)no1 (centres undefined) 4.02%
O=C1CCC([N+](=O)[O-])C(c2ccccc2Br)N1 (centres undefined) -0.866%
CSc1nnc2ccc(-c3ccc(C)cc3)nn12 3.46%
Cc1ccc(C(=O)c2coc3ccc(O)c(CN(C)C)c23)cc1 -0.231%
CC1(C(=O)NCCc2c[nH]c3ccccc23)C=CC2(CCCCC2)N1C(=O)c1ccccc1 (centres undefined) 0.914%
Cc1ccc(O)c(NC(=O)c2cc(-c3ccco3)on2)c1 11%
Cc1ccccc1NC(=O)CCOc1ccccc1 0.005%
Cc1ccc(SCC(CC(C)C)N2CCN(CCc3ccccc3)CCC2=O)cc1 (centres undefined) 4.19%
NS(=O)(=O)c1ccc(CCNC(=O)c2nc(CS(=O)(=O)c3ccc(Cl)cc3)no2)cc1 -0.948%
O=C1CCN(Cc2ccccc2)CCN1[C@H](CSc1ccccc1)c1ccccc1 0.158%
CS(=O)(=O)N(CC(=O)N1CCCCCC1)c1cccc(Cl)c1Cl -2.08%
COc1ccc(NC(=O)N2CCCC2C(=O)NCc2ccccc2Cl)cc1 (centres undefined) -7.57%
O=C(NCCCN1CCOCC1)C1CCCN(S(=O)(=O)N2CCCCC2)C1 (centres undefined) 0.555%
Cc1cc(F)ccc1N1CCC(N2CCN(C)C(CCO)C2)CC1 (centres undefined) -7.47%
Cc1cccc(C(=O)OC(C)CN2CCCC2)c1 (centres undefined) 5.39%
Cc1cn([C@H]2CC(F)[C@@H](CO)O2)c(=O)[nH]c1=O (some centres undefined) -4.2%
CN1C(=O)CN2CCc3ccccc3C2c2cc(Cl)ccc21 (centres undefined) -5.51%
C=C1C(=CC=C2CCC[C@@]3(C)[C@@H]2CC[C@H]3[C@H](C)CCCC(C)C)C[C@@H](O)C[C@@H]1O 9.09%
COc1ccc(NC2CCCN(C(=O)c3ccncc3)C2)cc1 (centres undefined) -4.31%
COc1cccc(OCc2cc(C(=O)N3CCN(C(=O)c4ccco4)CC3)no2)c1 6.94%
Cc1ccc(-c2nc(-c3ccncc3)no2)c(C)c1 -1.78%
CN(Cc1ccccc1)C(=O)c1ccc(COc2ccccc2)cc1 -7.59%
COc1cccc(NC(=O)C2C(c3ccccc3)C2(Cl)Cl)c1 (centres undefined) -0.0582%
CN(CCO)c1ccc(/C=N/Nc2nncc3ccccc23)cc1 -4.23%
CC(C)c1ccc(NC(=O)Cn2ncc3ccccc32)cc1 -5.91%
COc1ccc(-c2n[nH]c(C)c2-c2ccccc2OC)c(O)c1 -3.47%
CN(CCc1ccccc1)c1ccc([N+](=O)[O-])cn1 -0.677%
CC(C)(C)OC(=O)NC(Cc1ccccc1)C(=O)NC(CSC1CCCCO1)C(=O)NN (centres undefined) -3.74%
CN(CC(=O)Nc1ccc(Cl)cc1)C(=O)CNC(=O)c1ccc2ccccc2c1 -0.426%
O=C(CCN1CCCO1)N1CCCC(N2CCN(c3cccc(C(F)(F)F)c3)CC2)C1 (centres undefined) 3.51%
C/C(=N\NC(=O)c1ccoc1C)c1ccccc1O -0.0656%
CC(=O)Nc1ccc(NC(=O)CC2CCCC2)cc1 8.07%
COc1cccc2cc(C(N)=O)/c(=N\NC(=O)c3ccccc3)oc12 3.41%
COc1ccc(OC)c(/C(C)=N\NC(=O)c2cc3cc(Cl)ccc3n2C)c1 4.34%
CCCC[C@]12Cc3cc(OC)c(OC)cc3C(O1)C1=C(CC3(CCCCC3)OC1=O)O2 0.345% [at 11.7 µM]
O=C(COc1ccc(S(=O)(=O)Nc2cccc(C(F)(F)F)c2)cc1)N1CCOCC1 3.89%
O=C(CSc1nnnn1C1CCCC1)N1CCCCC1 0.177%
C[C@@H]1CC[C@@]2(OC1)O[C@H]1C[C@H]3[C@@H]4CC=C5C[C@@H](O)[C@H](O)C[C@]5(C)C4CC[C@]3(C)[C@H]1[C@@H]2C (some centres undefined) -14.6%
COc1c(O)c2c(=O)cc(OC)c3c4c(OC)cc(=O)c5c(O)c(OC)c6c(c(c1C[C@@](C)(O)[C@H]6C(C)=O)c23)c54 -8.66%
COCCNc1cc(-c2ccccc2)nc2cc(-c3cccc(F)c3)nn12 2.42%
COc1ccc(OC)c(NC(=O)CN(C)CCOc2ccc(Br)cc2)c1 -13.1%
CC(C)(c1ccccc1)c1ccc(OCCN2CCCC2)cc1 -1.58%
CCN(CC)c1ccc(/C=N/NC(=O)CNC(=O)c2cccs2)cc1 2.38%
O=C(Cc1cccs1)NCc1cccc(C(F)(F)F)c1 -0.128%
Cc1cc(S(=O)(=O)NCc2ccccn2)c(Cl)cc1Cl -0.167%
COc1ccccc1CNS(=O)(=O)c1ccc2c(c1)NC(=O)CS2 -0.943%
COc1ccc(CNS(=O)(=O)c2ccc(NC(=O)N3CCCCC3)cc2)cc1 -0.428%
Oc1ccc(-c2cccc(-c3ccc(O)cc3)c2)cc1 0.0539%
CCCn1c(=O)c(C(=O)Nc2cc(C)ccn2)c(O)c2ccccc21 1.11%
Cc1cccc(C)c1NC(=O)NC1=CCCN1C 0.307%
O=C(Nc1ccc(F)cc1)c1ccc(S(=O)(=O)NCc2cccnc2)cc1 -2.58%
CC(C)NC(=O)COCc1cc(-c2ccc3c(c2)OCO3)on1 1.18%
COc1ccc(/C=N/Nc2nc(-c3ccc(C)cc3)c(C#N)c(=O)[nH]2)cc1 4.62%
COc1ccc(NCCc2ccccn2)cc1 7.39%
COc1cc(Cl)ccc1OCc1cc(C(=O)N(C)CCc2c(C)n[nH]c2C)no1 5.22%
CCCCn1c(-c2cccc(C)c2)nc2cc3[nH]c(=O)c(C(C)C)nc3cc21 -1.86%
